Whole data set: some 59,000 sequences, median the read-out near -0.00055, cut for the lowest 2% near -2. The entries come from a sample that favours the lowest values as a whole.
Test: Identification of proteins required for the processing of the EWS-FLI1 nascent transcript;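 note: robust z of luciferase light less the median z of siRNAs with the same seed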
Conditions: TC32 Ewing sarcoma NR0B1-luc vs CMV-luc (EWS-FLI1 target promoter against control promoter), 48 h; screened at 20 nM (by protocol)
Summary of the method: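 Genome-wide siRNA screen (Ambion v4.1, three siRNAs per gene, 20 nM final, RNAiMax) in Ewing sarcoma TC32 cells carrying NR0B1-promoter or CMV-promoter luciferase; OneGlo luciferase read 48 h post-transfection. Data normalized, z-score-MAD transformed and seed-adjusted.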

In order of rising seed-corrected z-score:
1. UAGGAGAUAAAGAUAACUA against OR5B2  -12.5
2. UUUCAGCUUAGGAAAGGCA against KRTDAP  -4.29
3. AUAAGAUACCUCUCUAUUC against NXPE1  -3.1
4. UUUGUCUUUUGCAUCUUUC against SFPQ  -2.66
5. UAUUAUUCGACUCAUGGUC against EFCAB2  -2.54
6. AUCCAGAUUAGUUUCCCUC against VIM  -2.52
7. UUUGGUGCUUAGUUUGUUC against LOC642262  -2.38
8. UCAGGUGGUAGGGAGGUUG against UBE2L6  -2.37
9. UCUUCGUCAUCGUUCAUUC against ZC3H4  -2.37
10. UACUGCUAGAUUGAGAUCC against KDM5D  -2.31
11. UUGUGCACCACGAGAGUAG against RAB40AL  -2.28
12. AACUCUGCGAACACGGCCU against AQP5  -2.17
13. UUCAAUACCAAAGAUAUUG against BTF3P16  -2.14
14. UGUUAUUGAAGAUGUCAGC against SLF2  -2.1
15. UUCUUUAUAGGCAUAGGCU against RPH3A  -2.08
16. UUCUCUUCAACAAGUGACA against C6orf201  -2.08
17. UCUGGAAUAACGGUGCAGC against C15orf62  -1.54
18. AUAGGGAGCACUUGGGAGC against C20orf24  -1.49
19. UUCGCUGUCACUGUGGUUG against FAM134C  -1.48
20. UGUUUUACCAACAGCACCA against CDC42  -1.21
21. AAUGAGAUUAUGUUGGUCA against SNX29  -1.19
22. AAUUGUCGUAGUCAGUAUC against PAEP  -0.99
23. UAGCUUCAAUACUUCAUCC against LRRC27  -0.986
24. AUCGUUCACGUCUUGAUCC against CPSF6  -0.744
25. UACUCUUUUCCACGAAUCC against CCDC141  -0.626
26. UCCAUGUUGACUAAGAUUC against GRHL3  -0.595
27. UUGCAUUUUCAGGUACUUG against RDH5  -0.555
28. UGACGUGACAAGCUGAAUG against ALYREF  -0.554
29. UCUGCGACAUUCCUCAUAG against XPO1  -0.546
30. UCAGGUUCAGCAGGAAGUG against ADAMTS10  -0.537
31. UUUCUGUAGGCUUUUCUGG against DPCR1  -0.53
32. UUUAUAUUCAAUGGGCUUC against FAM45A  -0.523
33. UUGAGAUAGGCUGAGACCU against TMPRSS4  -0.502
34. UUAAUGGUGACCUUGACCU against C19orf47  -0.413
35. UAAACUGAAACGGAAAUGC against PTCHD3P1  -0.411
36. UGUCUAAUGACAAUGCUGU against UBR5  -0.38
37. AAAGUGAACAUCGGGUCCC against LILRA4  -0.351
38. AUAUUAGCAUUCUUAAUGG against ABCB10  -0.347
39. UAAGGUUGGUGACUGGAGA against MUC6  -0.303
40. UUCGAGCUUUCUUAUGUCC against SLC12A6  -0.303
41. UCUCUGUCCUCAAAAGUGG against CLCN4  -0.277
42. AGUACUACAAACCAAAUCC against FAM35A  -0.242
43. UUCAUGACUCUUGCAUUCC against ZNF473  -0.227
44. AACUGAGUUGUAGAGCUGC against IL12RB1  -0.226
45. UGUAGGACAAGCGCUGCUG against DGCR6  -0.188
46. UGAUAUAGCCUCCAUAUGC against INVS  -0.175
47. UAAAAUGUCUGACUCCUUG against CDKN1A  -0.147
48. AUCUUUACAAAUACCCUGC against BCL11A  -0.136
49. UCUGAGUUUUGAGCUGUCC against MST1R  -0.112
50. UAAGGUUCGGAUAUGGGUA against C9orf24  -0.108
51. UAACAUCGCACCAGUAAUC against L3MBTL4  -0.0952
52. UACGUGAGCUUGUACAGCC against MTTP  -0.0803
53. UUUGUAAGCUCUGUCAUCC against FAM13B  -0.0737
54. UAAGGCCCAAAUUUGUCUC against HSF4  -0.0642
55. AUAGACAUCUGAUCCGUUC against PGK1  -0.0528
56. AGAUCUAUUGUGAACAGCC against FLT3  -0.0495
57. UUAAGAUUGACCUUUCUCC against KIAA1755  -0.0251
58. UAGGUAAAUAGCCUCGUGC against CEACAM19  0.0325
59. ACAGCAAGCAUUCAGAGUC against MMS19  0.146
60. UGUUCCUUUAUUGUAGCCC against ALG13  0.155
61. UUCUAAUCUAGUGAUUAGC against LDB2  0.172
62. UGAUGAAGUAGAGACGUGC against EXTL2  0.177
63. UUAGAUUGCACAAUCCUGU against DMRTC1  0.235
64. UGAGGUCCCAGAUUCUCAG against FBXW4  0.248
65. UUGAGUUUGUCACAGUUUC against SH3BP2  0.349
66. AUAUCAAUGAUUGAGAGGU against OR4F15  0.359
67. AAUUCUUUUUGUCUGGAUC against PRSS35  0.405
68. UCGAGUGUGAUGUCUCUUC against AGO3  0.413
69. AAACUGGUUGGAGUUGUUG against ITGB2  0.512
70. UUCUAUGCAAUCCAAAACC against DGKB  0.554
71. UUAGUUUCUACAUUAUUGU against ENTPD1-AS1  0.559
72. UUCUCCAUCAAAUUAGCCG against LIN52  0.578
73. AAACCUUCCAUUGUUGAGG against ACADVL  0.629
74. ACCUGUCAAAGAGCAAAGC against AMD1P3  0.646
75. UUCUGGAGCAGUUCGACAG against CNPPD1  0.781
76. UAAAUCUGCUCUCCUUUCC against LY86  0.785
77. CAGGUAGAACGUGUCGUCC against ENDOG  0.88
78. UACAUUGACAGCAUAUCCU against NSDHL  0.882
79. UUUCUGGUAAAACUCCUCA against HS1BP3  0.892
80. UAUAGUCUGCGUAGAGUUC against BSCL2  0.905
81. UUUGAUUGAGGCAUAUGCG against REEP6  1.08
82. UAUCUUGCAUAAGUCUUGU against XRCC6BP1  1.28
83. UCAAUCUCAACGGUCACCG against NLRP1  1.3
84. UCGGUAUUCGAUGUGGUCC against CD177  1.39
85. UUCCAUAUUUAUUAGAGCC against PURG  1.54

Source: PubChem BioAssay AID1159506 (National Center for Advancing Translational Sciences (NCATS), 2015)
